Screening results (PubChem)
A selection: hits, their analogues and other compounds. The true share with any hit is near 4.6%.
D1 agonist: human D1 receptor agonism | HEK293 T-REx D1 cells, calcium flux, agonist mode | activation, % at 2 µM | 1% of 360,000 active | P21728; further: 0% is about no effect
Target sequence (P21728 whole entry, looked up): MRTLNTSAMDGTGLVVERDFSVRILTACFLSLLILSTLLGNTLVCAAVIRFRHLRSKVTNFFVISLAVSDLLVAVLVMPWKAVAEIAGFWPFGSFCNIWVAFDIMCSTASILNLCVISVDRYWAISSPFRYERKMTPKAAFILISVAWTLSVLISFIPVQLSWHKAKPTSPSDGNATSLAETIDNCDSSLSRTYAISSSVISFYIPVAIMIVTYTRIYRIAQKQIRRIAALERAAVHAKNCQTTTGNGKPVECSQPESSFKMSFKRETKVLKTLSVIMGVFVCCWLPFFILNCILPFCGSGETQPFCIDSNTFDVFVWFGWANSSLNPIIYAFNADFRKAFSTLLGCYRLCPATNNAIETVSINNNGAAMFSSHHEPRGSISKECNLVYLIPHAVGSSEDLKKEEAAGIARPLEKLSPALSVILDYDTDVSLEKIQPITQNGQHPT
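Agonism was scored from calcium flux recorded over 180 s (1 read/s) after pintool compound addition, following a 10-cycle baseline. Cells were inducible force-coupled HEK293 TREx D1, plated overnight at 30 C and loaded with no-wash calcium dye.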
D1 potentiator: potentiators of human D1 dopamine receptor. P21728. HEK293 TREx D1 cells, calcium flux, dopamine EC20 potentiation. potentiation, % at 10 µM. 0.036% of 360,000 active. AID 504651; in the data active means potentiation above about 30%; further: 0% is about no effect
TRHR enhancer: allosterically enhances the human TRH receptor; AID 493056; P34981; 0.66% of 360,000 active; TRHR cells, fluo-8 calcium fluorescence, EC20 TRH enhancement; enhancement, % at 2 µM; in the data active means enhancement above about 30%; further: 0% is about no effect
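TRHR-expressing cells loaded with fluo-8 calcium dye were read kinetically (ex 480/em 530) during compound addition, then stimulated with an EC20 of TRH (10 nM final). Enhancement of the Gq-mediated intracellular calcium response was scored.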
D1 antag: blocks dopamine activation of the human D1 receptor; HEK293 TREx D1 cells, calcium flux, dopamine EC80; stronger effect = lower value; P21728; AID 504652; 3.2% of 360,000 active; activity change, negative = inhibition, % at 10 µM; in the data active means activity change below about -30%; further: on the % scale 0 is the no-effect control and ±100 the full control effect
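Inducible Hek293 Trex D1 cells (tetracycline, overnight, 30 C). Calcium dye 30–90 min RT. Antagonist mode: EC80 dopamine added after 180 s compound read.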
TRHR agonist: activates the human TRH receptor | P34981 | TRHR cells, calcium flux fluo-8, FDSS agonist mode | activation, % at 2 µM | 0.18% of 360,000 active; further: 0% is about no effect
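Steps: seed TRHR cells overnight; add fluo-8 no-wash Ca dye, RT 30 min–1.5 h; record 10 s baseline; pin-transfer compounds; monitor fluorescence 1 cycle/s for the agonist window. Calcium increases flag candidate agonists.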
An asterisk follows results filed as active; . = not tested or not shown. Unless noted, no stated cut-off is given here; in the data, active means activation above about 30%; inactive means the rest.

SMILES	D1 agonist	D1 potentiator	TRHR enhancer	D1 antag	TRHR agonist
CC(OC(=O)c1cccc(-n2cnnn2)c1)C(=O)Nc1cccc(Cl)c1 (stereo unspecified)	8	-5	-3	-36*	0
CCN(Cc1ccccc1)S(=O)(=O)c1ccc(S(=O)(=O)N2CCN(CCC#N)CC2)cc1	-1	-5	-10	-42*	1
CCOC(=O)c1cc(S(=O)(=O)N2CC(C)CC(C)C2)cn1C (stereo unspecified)	2	1	-2	-5	0
NS(=O)(=O)c1ccc(NC(=O)/C=C/c2cccc(Cl)c2)cc1	1	-2	15	-9	0
O=C(NCc1ccccc1)/C(=C\c1ccc([N+](=O)[O-])cc1)NC(=O)c1ccco1	0	-8	-4	-14	-1
O=C(CCCN1C(=O)c2ccccc2C1=O)Oc1ccc(F)cc1	0	-6	1	-32*	0
COc1ccccc1Nc1sc(C(=O)c2ccc(F)cc2)c(N)c1S(=O)(=O)c1ccc(C)cc1	32*	-1	5	16	2
O=C(C[n+]1ccncc1)c1ccccc1	2	-1	-1	4	0
CCCc1cc(=O)oc2cc(C)c3c(-c4ccccc4)coc3c12	2	0	49*	5	0
Cc1cc(NC(=O)c2c(Cl)c(C)nn2C)no1	2	-13	-1	-1	0
FC(F)Sc1ccc(NC(=S)NCc2ccccc2)cc1	16	-13	-3	-32*	1
CCn1c(C)nc2cc(C(=O)NNC(=S)NC(=O)c3ccc(OC)cc3)ccc21	2	-4	1	-6	0
CCOC(=O)c1sc2nc(CC(=O)OC)nc(N(C)CCc3ccccn3)c2c1C	0	-8	1	-30*	0
Cc1ccc(NS(=O)(=O)c2ccc(-n3cccn3)cc2)cc1C	6	-2	2	-11	1
COc1ccc(C(=O)NCc2c(C)oc(C)c2C(=O)O)cc1	2	12	39*	-10	1
N=c1c(C(=O)NCC2CCCO2)cc2c(=O)n3ccccc3nc2n1Cc1ccccc1Cl (stereo unspecified)	5	-2	6	-39*	2
S=C(NC1CCCCC1)N1CCc2ccccc2C1	1	2	-4	-18	-1
Cc1nn(-c2ccccc2)c(Cl)c1C(=O)OC(C)C(=O)Nc1ccc2c(c1)OCO2 (stereo unspecified)	0	7	1	-71*	-1
O=C(NCc1ccccc1)c1ccc(-c2ccccc2C(F)(F)F)o1	13	-6	3	-8	0
COc1cc(C(=O)OCC(=O)NC(=O)C2CCCCC2)ccc1OC(F)F	4	-5	0	-15	0
O=C(Nc1nc2ccc(F)cc2s1)Oc1ccccc1	5	-5	-4	3	1
CCOc1ccc(NC(=O)C(C)Sc2nnnn2C)cc1 (stereo unspecified)	0	-8	0	-32*	0
COc1cc(NC(=O)CCc2c(C)nc3c(-c4ccc(F)cc4)c(C)nn3c2C)cc(OC)c1OC	0	-8	4	-41*	0
COc1ccc(C2N3CC4(C)CN2CC(C)(C3)C4O)cc1OC (stereo unspecified)	4	-7	31*	-5	0
O=C(Nc1cccc(NC(=O)c2ccccc2Cl)c1)c1ccc([N+](=O)[O-])o1	6	-9	2	-46*	-1
SMILES	D1 agonist	D1 potentiator	TRHR enhancer	D1 antag	TRHR agonist
Cc1ccc(NC(=S)N(CCCN2CCOCC2)Cc2ccco2)cc1C	-1	0	-1	8	1
COc1ccc(NC(=O)N(C2CCCCC2)C(C)c2ccco2)c(OC)c1 (stereo unspecified)	1	-18	-19	-78*	0
CC(C)(C)c1ccc(OCCC(=O)OCC(=O)NC2CCCCC2)cc1	4	-2	-3	-44*	0
COc1cccc(CNC(=O)c2ccc(CS(=O)(=O)Cc3ccccc3C)o2)c1	9	-3	-3	15	0
Cc1ccc(NC(=O)c2nc(S(C)(=O)=O)ncc2N(Cc2ccco2)Cc2cccs2)c(C)c1	19	-1	-2	0	-3
Cc1ccccc1Oc1cc(NC(=O)CCCn2nc(C)c([N+](=O)[O-])c2C)cc([N+](=O)[O-])c1	1	-5	-1	-22	0
COc1ccccc1N1CCN(C(CNC(=O)C(=O)NCc2ccc(F)cc2)c2cccnc2)CC1 (stereo unspecified)	33*	-3	-2	-2	-1
CCn1c2ccccc2c2nnc(SCC(=O)Nc3ccccc3OC)nc21	5	-1	-5	-33*	0
CCOC(=O)c1c(CC(C)C)csc1/N=C/C1C(=O)CC(C)(C)CC1=O	32*	-2	13	-4	12
CC(=O)Nc1cccc(OCC(O)Cn2c(C)nc3ccccc32)c1 (stereo unspecified)	0	-4	-3	-69*	0
COc1ccc(CCN2CC(C(=O)NCCc3ccc(F)cc3)CCC2=O)cc1 (stereo unspecified)	0	-10	-2	-5	0
CC(=O)Nc1cc(C(=O)N2CCOCC2)ccc1S(=O)(=O)c1ccc(C)cc1	1	2	1	-31*	0
O=C(O)CC1(CC(=O)Nc2ccc3ccccc3c2)CCCCC1	1	-5	0	12	0
O=C(NCCCN1CCOCC1)c1ccco1	2	-3	2	-35*	0
CC(NC(=O)c1ccc(Cl)c(S(=O)(=O)N2CCCCCC2)c1)c1cccnc1 (stereo unspecified)	2	-5	-6	-18	-1
COc1ccc(C(=O)N=C2SC3CS(=O)(=O)CC3N2Cc2ccc(OC)c(OC)c2)cc1 (stereo unspecified)	7	2	-2	-10	1
OC(CNC1CCCC1)COc1ccc(-c2ccccc2)cc1 (stereo unspecified)	21	-8	18	-28	2
Cc1ccc2oc(C(=O)N3CCC(N4CCSCC4)CC3)c(C)c2c1	0	-1	0	-11	0
O=C(Nc1ccccc1N1CCOCC1)C1CCCCN1S(=O)(=O)c1ccccc1 (stereo unspecified)	5	-3	-5	12	1
CCC(=O)Nc1ccc(C(=O)Cn2ncc(Cl)c(Cl)c2=O)cc1	-2	0	7	-1	-1
CCOc1ccccc1Nc1ncnc2c1cnn2-c1ccccc1	0	-10	-5	-13	-1
Cc1ccc(S(=O)(=O)NCCC(=O)N2CCN(c3cccc(Cl)c3)CC2)cc1C	6	3	1	-30*	0
CN1CCN(c2ccc(NC(=O)c3ccc(Oc4ccccc4)cc3)cc2)CC1	11	.	0	-58*	-1
COc1ccccc1OCC(=O)Nc1ccc(S(=O)(=O)N(C)c2ccccc2)cc1	12	-1	-5	-41*	0
COc1ccc(NC(=O)C2(c3ccc(NC(=O)c4ccc(OC)cc4)cc3)CCCC2)cc1	1	3	1	9	0
